About 2,000 (36%) of roughly 5,500 compounds were called active. Not shown: some 18% with an inconclusive outcome. No stated cut-off is given here; in the data, active means normalized growth mostly below about 0.91 (no sharp cut-off); inconclusive means no clear call, values can overlap the other calls; inactive means mostly above about 0.92. The list shows a part of the results.
Assay: chemical genetic growth profiling, strain panel (AID 1159580);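 further: tested at 20 µM; growth read once vehicle control cultures reached saturation at 30 °C; 1 = growth at the plate median or of vehicle wells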
Conditions: S. cerevisiae deletion strains, growth OD

Measured: normalized growth

O=C(O)c1ccccc1
inactive: locus YAL021C, strain ccr4, stronger effect = lower value 0.97 | locus YAL026C, strain drs2, stronger effect = lower value 0.962 | locus YAL030W, strain snc1, stronger effect = lower value 0.977 | locus YBL061C, strain skt5, stronger effect = lower value 0.975 | locus YBR009C, strain hhf1, stronger effect = lower value 0.981 | locus YBR023C, strain chs3, stronger effect = lower value 0.981 | locus YBR171W, strain sec66, stronger effect = lower value 0.957 | locus YBR231C, strain swc5, stronger effect = lower value 0.974 | locus YBR279W, strain paf1, stronger effect = lower value 0.981 | locus YCL011C, strain gbp2, stronger effect = lower value 0.954 | locus YCL016C, strain dcc1, stronger effect = lower value 0.962 | locus YCL061C, strain MRC1, stronger effect = lower value 0.966 | locus YCL069W, strain vba3, stronger effect = lower value 0.986 | locus YCR088W, strain abp1, stronger effect = lower value 0.996 | locus YDL005C, strain med2, stronger effect = lower value 0.973 | locus YDL040C, strain nat1, stronger effect = lower value 0.994 | locus YDR001C, strain nth1, stronger effect = lower value 0.973 | locus YDR069C, strain doa4, stronger effect = lower value 0.958 | locus YDR137W, strain rgp1, stronger effect = lower value 0.975 | locus YDR159W, strain sac3, stronger effect = lower value 0.966 | locus YDR195W, strain ref2 1.02 | locus YDR297W, strain sur2, stronger effect = lower value 0.979 | locus YDR334W, strain swr1, stronger effect = lower value 0.911 | locus YDR335W, strain msn5, stronger effect = lower value 0.976 | locus YDR392W, strain spt3, stronger effect = lower value 0.962 | locus YEL003W, strain gim4, stronger effect = lower value 0.988 | locus YEL037C, strain rad23, stronger effect = lower value 0.988 | locus YEL061C, strain CIN8 (second series), stronger effect = lower value 0.971 | locus YER015W, strain faa2, stronger effect = lower value 0.987 | locus YER016W, strain bim1, stronger effect = lower value 0.983 | locus YER111C, strain swi4, stronger effect = lower value 0.971 | locus YER155C, strain BEM2 (second series), stronger effect = lower value 0.962 | locus YFR010W, strain ubp6, stronger effect = lower value 0.958 | locus YGL167C, strain pmr1, stronger effect = lower value 0.956 | locus YGL173C, strain kem1, stronger effect = lower value 0.956 | locus YGL227W, strain vid30, stronger effect = lower value 0.97 | locus YGL240W, strain doc1, stronger effect = lower value 0.959 | locus YGL253W, strain hxk2, stronger effect = lower value 0.965 | locus YHR013C, strain ard1, stronger effect = lower value 0.962 | locus YHR027C, strain rpn1, stronger effect = lower value 0.944 | locus YHR030C, strain SLT2, stronger effect = lower value 0.894 | locus YHR079C, strain IRE1, stronger effect = lower value 0.891 | locus YHR142W, strain chs7, stronger effect = lower value 0.928 | locus YJL092W, strain hpr5, stronger effect = lower value 0.966 | locus YJL095W, strain BCK1 (second series), stronger effect = lower value 0.989 | locus YJL095W, strain BCK1, stronger effect = lower value 0.893 | locus YJL115W, strain asf1, stronger effect = lower value 0.945 | locus YJL129C, strain trk1, stronger effect = lower value 0.987 | locus YJL154C, strain vps35, stronger effect = lower value 0.975 | locus YJL164C, strain tpk1, stronger effect = lower value 1 | locus YJL166W, strain qcr8, stronger effect = lower value 0.969 | locus YJL187C, strain SWE1, stronger effect = lower value 0.982 | locus YJR066W, strain TOR1, stronger effect = lower value 0.863 | locus YKL160W, strain elf1, stronger effect = lower value 0.965 | locus YKR026C, strain gcn3, stronger effect = lower value 0.978 | locus YLL001W, strain dnm1, stronger effect = lower value 0.948 | locus YLL026W, stronger effect = lower value 0.982 | locus YLL041C, strain sdh2, stronger effect = lower value 0.966 | locus YLR027C, strain aat2, stronger effect = lower value 0.967 | locus YLR221C, strain rsa3, stronger effect = lower value 0.927 | locus YLR258W, strain gsy2, stronger effect = lower value 0.989 | locus YLR262C, strain YPT6 (second series), stronger effect = lower value 0.998 | locus YLR320W, strain mms22, stronger effect = lower value 0.943 | locus YLR342W, strain FKS1, stronger effect = lower value 0.972 | locus YLR357W, strain rsc2, stronger effect = lower value 0.969 | locus YLR370C, strain arc18, stronger effect = lower value 0.949 | locus YLR384C, strain iki3, stronger effect = lower value 0.958 | locus YML120C, strain ndi1, stronger effect = lower value 0.948 | locus YMR058W, strain fet3, stronger effect = lower value 0.951 | locus YMR125W, strain sto1, stronger effect = lower value 0.98 | locus YMR129W, stronger effect = lower value 0.988 | locus YMR205C, strain PFK2, stronger effect = lower value 0.967 | locus YMR231W, strain pep5, stronger effect = lower value 0.987 | locus YNL071W, strain lat1, stronger effect = lower value 0.988 | locus YNL183C, strain NPR1, stronger effect = lower value 0.84 | locus YNL209W, strain ssb2, stronger effect = lower value 0.975 | locus YNL248C, strain rpa49, stronger effect = lower value 0.966 | locus YNL322C, strain KRE1 (second series), stronger effect = lower value 0.933 | locus YNR049C, strain mso1, stronger effect = lower value 0.955 | locus YOR001W, strain rrp6, stronger effect = lower value 0.965 | locus YOR070C, strain gyp1, stronger effect = lower value 0.985 | locus YOR080W, strain dia2, stronger effect = lower value 0.963 | locus YOR083W, strain WHI5, stronger effect = lower value 0.961 | locus YOR106W, strain vam3, stronger effect = lower value 0.923 | locus YOR265W, strain rbl2, stronger effect = lower value 0.981 | locus YOR270C, strain vph1, stronger effect = lower value 0.98 | locus YOR290C, strain snf2, stronger effect = lower value 0.907 | locus YPL051W, strain arl3, stronger effect = lower value 0.989 | locus YPL078C, strain atp4, stronger effect = lower value 0.974 | locus YPL106C, strain sse1, stronger effect = lower value 0.962 | locus YPL240C, strain hsp82, stronger effect = lower value 0.996 | locus YPL256C, strain CLN2, stronger effect = lower value 0.855
active: locus YLR113W, strain HOG1, stronger effect = lower value 0.78 | locus YOR231W, strain MKK1, stronger effect = lower value 0.86

NC(=O)c1ccccc1
inactive: locus YAL040C, strain CLN3, stronger effect = lower value 0.923 | locus YCL061C, strain MRC1 (second series), stronger effect = lower value 1.01 | locus YER002W, strain NOP16, stronger effect = lower value 0.988 | locus YGR078C, strain PAC10, stronger effect = lower value 0.997 | locus YGR229C, strain SMI1, stronger effect = lower value 1.04 | locus YNL153C, strain GIM3, stronger effect = lower value 1.01 | locus YNL175C, strain NOP13, stronger effect = lower value 0.972 | locus YNL197C, strain WHI3, stronger effect = lower value 0.979 | locus YNL224C, strain SQS1, stronger effect = lower value 0.997 | locus YOR083W, strain WHI5 (second series), stronger effect = lower value 0.952

— PubChem BioAssay AID1159580 (chemical genetic matrix, 2015)
